Only some compounds are listed: those with a hit (about 2.9% of all), similar ones and a draw of the others.
LDHA block – LDHA (human) enzyme inhibition | P00338 | activity change, % (values are at about 110 or 230 µM) | 480,000 tested, 0.15% active | AID 1347041 | purified LDHA, NADH/diaphorase-resazurin fluorescence; hits give low values; in the data active = activity change below about -30%; inconclusive = mostly about -25% to -30%;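 also: plate controls were DMSO wells for no effect and wells without enzyme for full effect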
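Remaining NADH was detected by diaphorase (0.133 mg/mL) converting 37 µM resazurin to fluorescent resorufin, read at 0 and 20 minutes. The preceding 5-minute room-temperature reaction used 2 nM LDHA, 0.2 mM sodium pyruvate and 0.06 mM NADH at pH 7.4.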
ClpP mod – qHTS Assay for Activators of ClpP; ATP-dependent Clp protease proteolytic subunit (Bacillus subtilis (strain 168)), P80244; purified B. subtilis ClpP, FRET peptide cleavage, 20 min; Potency, µM (doses to about 57.5 µM), for the others: top-dose activity change, negative = active; 340,000 tested, 1.9% active; AID 651965, 2013; active = well fitted falling curve with a large enough effect; inconclusive = small, poorly fitted or top-dose-only effect; inactive = no such curve, though single readings can be large or run the other way; also: potency is read from the fitted curve at half-maximal effect; the source files actives as falling curves though it sought activators and does not explain the sign; nearly all actives have a fitted effect of over 65% in size
Target sequence (P80244 whole entry, looked up): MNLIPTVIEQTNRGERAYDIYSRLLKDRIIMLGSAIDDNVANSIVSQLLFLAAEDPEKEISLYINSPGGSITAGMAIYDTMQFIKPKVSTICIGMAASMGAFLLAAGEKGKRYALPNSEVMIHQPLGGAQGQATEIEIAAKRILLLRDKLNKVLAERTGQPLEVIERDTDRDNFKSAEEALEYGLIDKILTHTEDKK
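Purified B. subtilis ClpP, 10 microg/mL final in Tris/HCl pH8 with KCl, BSA, glycerol and Tween-20, cleaved an Abz/nitrotyrosine-quenched decapeptide. Fluorescence (ex 320, em 430) was read at 0 and 20 min at room temperature. Delta was normalized to 5.8 microM ADEP and DMSO/no-enzyme controls.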
HEK293 tox – cytotoxicity in counter-screen for GLP-1R inverse agonists; HEK293 cAMP-luciferase reporter cells, luminescence, 24 h; Potency, µM (top dose mostly 38.3 µM), without a hit: at the top dose activity change, negative = inhibition, most hits filed as inhibitors; 410,000 tested, 0.13% active; AID 624418;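 also: loss of luciferase light is scored as toxicity; potency is read from the fitted curve at half-maximal effect; % is scaled to controls: 0 for no effect and ±100 for the full control effect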
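Here, cytotoxicity is scored as loss of luminescence. The MLSMR collection was tested on cells seeded in medium containing 10% Nu serum, with a 24 hr compound exposure preceded by 12 hours of culture.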
GLP1R inv ag – GLP-1 receptor (human) inverse agonism. P43220. HEK293 GLP-1R CRE-luciferase, luminescence, 24 h; GLP-1R form is constitutively active. Potency, µM (top dose mostly 38.3 µM), for the others: at the top dose activity change, negative = inhibition, actives largely listed as inhibitors. 410,000 tested, 1.6% active. AID 624417; also: potency is read from the fitted curve at half-maximal effect; % is scaled to controls: 0 for no effect and ±100 for the full control effect; nearly all actives have a fitted effect of over 55% in size
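Readout was luciferase luminescence, measured 12 min after detection reagent at room temperature. Beforehand, GLP-1R reporter HEK293 cells had sat 12 h, then received compounds for 24 hr at 37 deg C.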
p53 reactivator – restores transcriptional activity of mutant p53; H1299 p53-A138V BP100-luciferase reporter, luminescence, 24 h; Potency, µM (titrated, usually from 92.2 µM), for inactives: at the top dose activity change, positive = activation, usual class: activators; 320,000 tested, 0.063% active; also: potency is read from the fitted curve at half-maximal effect; % of control where 0% means no effect; nearly all actives have a fitted effect of over 45% in size
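H1299 (p53-null), stable ts p53-A138V + BP100-Luc; 1000 cells/well, Opti-MEM/10% FBS; cpd 4 pt, 1:5; 24 h, 37 deg C, 5% CO2; detection reagent 10 min RT; luminescence.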
GLP1R ag – activates the human GLP-1 receptor. P43220. HEK293 GLP-1R CRE-luciferase, luminescence, 4-6 h; cells express a hypersensitive GLP-1R form. Potency, µM (doses to about 45.6 µM), inactives show top-dose activation, usual class: activators. 380,000 tested, 0.007% active. AID 624172; also: potency is read from the fitted curve at half-maximal effect; % of control where 0% means no effect
Starred values were filed as active, the others as inactive; ? = inconclusive; . = no result shown; [ ] = remark or other dose. Unless noted, calls follow the shape of the dose curve; as a rule, active = well fitted curve in the direction sought with a large enough effect; inconclusive = small, poorly fitted or top-dose-only effect, or another doubt; inactive = no such curve, though single readings can be large; an effect the other way counts as inactive or inconclusive.

SMILES	LDHA block	ClpP mod	HEK293 tox	GLP1R inv ag	p53 reactivator	GLP1R ag
CC1=C(C(=O)N(C(C)C)C(C)C)CC(CC(=O)NC2CCCCC2)C(=O)N1Cc1ccccc1 (centres undefined)	-34*	-2%	-15%	?	.	13%
COCc1c(C(=O)NCc2ccccc2CN2CCCC2)oc2ccccc12	1	-2%	3%	10µM*	1%	-9%
CC(OC(=O)c1ccc(C(N)=O)cc1)C(=O)NC12CC3CC(CC(C3)C1)C2 (centres undefined)	-3	.	.	.	.	.
O=c1cc(C=NNc2ccc([N+](=O)[O-])cc2)[nH]c(=O)[nH]1	-2	2%	?	?	.	-1%
CN1CCN(CC(=O)Nc2cccc(C(=O)Nc3cccc(C(F)(F)F)c3)c2)CC1	-4	.	.	.	.	.
CN(CC(=O)Nc1ccccc1Br)C(=O)c1ccccc1-c1nc2ccccc2s1	-1	28µM*	12%	?	-39%	4%
CCN(CC)c1cc(C)c2cc(NC(=O)c3cccc(OC)c3)ccc2n1	4	-7%	-27%	10µM*	.	0%
Cc1ccc(S(=O)(=O)N(CC(=O)Nc2cccnc2)c2cccc(Br)c2)cc1	-2	-1%	0%	4.5µM*	-34%	4%
CC(C)c1ccc(Nc2c(-c3ccccc3O)nc3cnccn23)cc1	2	-1%	1%	10µM*	.	-7%
CN(C)c1ccc(N=Cc2nc(-c3ccccc3)oc2O)cc1	-4	22µM*	48%	0%	5%	-4%
CCN(CC(=O)Nc1ccc(NC(C)=O)cc1)CC(=O)Nc1ccc(Cl)c(Cl)c1	-45*	1%	13%	-9%	4%	5%
COc1ccc(CN2CCN(C(=O)c3cccc4ccccc34)CC2)cc1OC	?	-6%	-14%	6%	8%	14%
CCOC(=O)N1CCN(Cc2ccc(O)c3ncccc23)CC1	22	.	-39%	5µM*	3%	9%
Cc1cc(OCC(=O)NNC(=O)c2ccncc2)cc(C)c1Cl	1	0%	3%	5%	-9%	-1%
Cc1cc(=O)oc2ccc(OC(C)C(=O)O)cc12 (centres undefined)	-7	32µM*	3%	12%	1%	-7%
CCCN1CCC(=NNc2ccc(S(=O)(=O)N(CC)CC)cc2[N+](=O)[O-])CC1	-11	.	?	?	-4%	12%
COc1ccc(CN2C(=O)C(Cc3ccccc3)Nc3ncnc(N4CCN(c5ccccc5)CC4)c32)cc1 (centres undefined)	0	-6%	5%	?	5%	-1%
O=C(O)c1ccc(NC2=Nc3cccc4cccc2c34)cc1	2	-7%	72%	40%	2%	-4%
COCCN(CCOC)c1ncnc2c1cnn2-c1ccc(Cl)cc1	-10	-3%	2%	?	11%	21%
COc1cc(/C=C/C(=O)Nc2nnc(CC(C)(C)C)s2)cc(OC)c1OC	-2	1%	9%	-4%	2%	3%
CCOC(=O)c1sc2nc(CC(=O)OC)nc(NCCN(CC)CC)c2c1C	4	-30%	87%	?	-4%	0%
Cc1ccn(C(=O)c2cc3c(C)nn(-c4ccccc4)c3s2)n1	-5	3.5µM*	6%	8%	4%	-10%
C[C@@H]1COC(=O)[C@@H](CC(=O)OC(C)(C)C)C/C=C\C[C@@H](CC(=O)N[C@@H](CO)Cc2ccccc2)C(=O)N1	-1	0%	6%	-11%	-6%	2%
OCC1(Cc2ccccc2)CCCN(Cc2cn[nH]c2-c2ccccc2)C1 (centres undefined)	-4	.	0%	?	2%	4%
COc1cccc(CCN2CCC(CNS(=O)(=O)c3cc(-c4cc(C)no4)ccc3C)CC2)c1	-1	0%	?	4.5µM*	?	-9%

Screening results as filed in PubChem BioAssay.
